# Assay results taken from PubChem BioAssay (EPA / NIEHS).
# Inconclusive results are not listed. Active and inactive are the calls of the source. Rule for the calls, unless noted: active = hit-call score of the fitted dose curve at least 0.9, where 1 is the maximum; inconclusive = response in the unintended direction; inactive = score below 0.9.
# Target: Estrogen receptor (Homo sapiens) (UniProt P03372)
# Experiment: ATG_ERa_TRANS: Attagene TRANS-FACTORIAL HepG2 Assay for human Estrogen Receptor alpha (ERa) (AID 2282970)
# Conditions: HepG2 Attagene TRANS ERa GAL4 reporter, mRNA
# In short: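 Signal derives from fluorescence of labelled reporter PCR fragments separated by capillary electrophoresis. HepG2 cells transiently carrying multiple GAL4-UAS reporter units were treated 24 hours, and induction above DMSO baseline was fitted as activity.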
# Estrogen receptor (Homo sapiens), sequence (P03372 whole entry, looked up): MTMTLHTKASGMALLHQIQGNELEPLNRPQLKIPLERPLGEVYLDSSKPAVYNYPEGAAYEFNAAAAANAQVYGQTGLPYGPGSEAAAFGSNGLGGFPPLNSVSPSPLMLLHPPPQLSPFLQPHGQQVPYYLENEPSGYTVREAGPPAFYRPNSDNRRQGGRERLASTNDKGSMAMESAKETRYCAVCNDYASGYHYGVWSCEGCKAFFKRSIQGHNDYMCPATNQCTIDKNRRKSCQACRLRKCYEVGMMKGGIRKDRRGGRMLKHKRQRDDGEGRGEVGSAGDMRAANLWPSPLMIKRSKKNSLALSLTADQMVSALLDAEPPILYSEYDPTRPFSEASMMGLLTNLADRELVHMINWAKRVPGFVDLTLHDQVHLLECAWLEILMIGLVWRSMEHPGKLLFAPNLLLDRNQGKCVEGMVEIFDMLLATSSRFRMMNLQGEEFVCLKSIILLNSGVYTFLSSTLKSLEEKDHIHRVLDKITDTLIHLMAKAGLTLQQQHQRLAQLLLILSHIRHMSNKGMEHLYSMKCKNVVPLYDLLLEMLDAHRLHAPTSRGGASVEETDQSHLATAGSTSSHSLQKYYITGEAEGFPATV
SMILES,AC50,outcome
Nn1cnnc1,26 µM (active),
OCC(O)CO,85.1 µM (active),
Cc1cc2c3c(c1)C(c1ccccc1)=N[C@@H](NC(=O)c1ccncc1)C(=O)N3CC2,,inactive
O=C(N[C@H]1CN2CCC1CC2)c1cc2ccoc2cn1,,inactive
CCCCCCOC(=O)c1ccccc1C(=O)OCCCCCC,,inactive
CCSC(=O)N(CC)C1CCCCC1,,inactive

# Target: X-box-binding protein 1 (Homo sapiens) (UniProt P17861)
# Experiment: ATG_Xbp1_CIS: Attagene CIS-FACTORIAL HepG2 Assay for human X-box Binding Protein 1 (XBP1) (AID 2282972; active = hit-call score of the fitted dose curve at least 0.9, where 1 is the maximum; inactive = score below 0.9)
# Conditions: HepG2 XBP1 cis-element reporter, Attagene multiplex; actives raise or lower the signal
# In short: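 Multiplexed cis-reporter readout in transfected HepG2 liver cells. Exposure lasted 24 hours. Activity in either direction was fitted against DMSO as negative control and baseline.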
# X-box-binding protein 1 (Homo sapiens), sequence (P17861 whole entry, looked up): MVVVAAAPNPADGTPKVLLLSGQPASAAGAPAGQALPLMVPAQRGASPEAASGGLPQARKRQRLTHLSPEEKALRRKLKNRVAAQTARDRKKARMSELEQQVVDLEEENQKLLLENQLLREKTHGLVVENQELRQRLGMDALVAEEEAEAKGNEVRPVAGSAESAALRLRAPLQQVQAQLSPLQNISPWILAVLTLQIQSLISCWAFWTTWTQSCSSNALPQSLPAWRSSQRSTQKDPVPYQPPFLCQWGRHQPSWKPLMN
SMILES,outcome,AC50
O=C(NC(=O)c1cc(F)c(F)cc1Cl)Nc1cc(F)ccc1N1CCC(C(=O)O)CC1,inactive,
C=CC(N)=O,inactive,
CC(c1ccc(O)cc1)(c1ccc(O)cc1)c1ccc(O)cc1,,11.1 µM (active)
ClC1=C(Cl)[C@]2(Cl)[C@@H]3[C@@H](Cl)[C@H]4O[C@H]4[C@@H]3C1(Cl)C2(Cl)Cl,,36.5 µM (active)
CN(C)c1nc(=O)n(C2CCCCC2)c(=O)n1C,inactive,
CC#Cc1cc(C)nc(Nc2ccccc2)n1,inactive,
C[C@]12CCC(=O)C=C1CC[C@@H]1[C@@H]2CC[C@]2(C)C(=O)CC[C@@H]12,inactive,
CC1=C2C[C@H]3[C@@H](CC=C4C[C@@H](O)CC[C@@]43C)[C@@H]2CC[C@]12O[C@@H]1C[C@H](C)CN[C@H]1[C@H]2C,inactive,
Oc1ccc(Cl)cc1Cl,inactive,
Nn1cnnc1,inactive,
OCC(O)CO,inactive,
Cc1cc2c3c(c1)C(c1ccccc1)=N[C@@H](NC(=O)c1ccncc1)C(=O)N3CC2,,100 µM (active)
O=C(N[C@H]1CN2CCC1CC2)c1cc2ccoc2cn1,inactive,
O=S(=O)(O)C(F)(F)C(F)(F)C(F)(F)C(F)(F)F,inactive,
C1CC2OC2CC1C1CO1 (stereo unspecified),inactive,
CCSC(=O)N(CC)C1CCCCC1,inactive,

# Target: Androgen receptor (Homo sapiens) (UniProt P10275)
# Experiment: ATG_AR_TRANS: Attagene TRANS-FACTORIAL HepG2 Assay for human Androgen Receptor (AR) (AID 2282973)
# Conditions: HepG2 Attagene TRANS-FACTORIAL AR reporter transcription
# In short: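 Chimeric nuclear receptor–Gal4 activity was assessed in human HepG2 hepatocytes after 24 h chemical dosing. Induced reporter mRNA was detected via labelled RT-PCR fragments on capillary electrophoresis, and gain of signal was analysed against DMSO.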
# Androgen receptor (Homo sapiens), sequence (P10275 whole entry, looked up): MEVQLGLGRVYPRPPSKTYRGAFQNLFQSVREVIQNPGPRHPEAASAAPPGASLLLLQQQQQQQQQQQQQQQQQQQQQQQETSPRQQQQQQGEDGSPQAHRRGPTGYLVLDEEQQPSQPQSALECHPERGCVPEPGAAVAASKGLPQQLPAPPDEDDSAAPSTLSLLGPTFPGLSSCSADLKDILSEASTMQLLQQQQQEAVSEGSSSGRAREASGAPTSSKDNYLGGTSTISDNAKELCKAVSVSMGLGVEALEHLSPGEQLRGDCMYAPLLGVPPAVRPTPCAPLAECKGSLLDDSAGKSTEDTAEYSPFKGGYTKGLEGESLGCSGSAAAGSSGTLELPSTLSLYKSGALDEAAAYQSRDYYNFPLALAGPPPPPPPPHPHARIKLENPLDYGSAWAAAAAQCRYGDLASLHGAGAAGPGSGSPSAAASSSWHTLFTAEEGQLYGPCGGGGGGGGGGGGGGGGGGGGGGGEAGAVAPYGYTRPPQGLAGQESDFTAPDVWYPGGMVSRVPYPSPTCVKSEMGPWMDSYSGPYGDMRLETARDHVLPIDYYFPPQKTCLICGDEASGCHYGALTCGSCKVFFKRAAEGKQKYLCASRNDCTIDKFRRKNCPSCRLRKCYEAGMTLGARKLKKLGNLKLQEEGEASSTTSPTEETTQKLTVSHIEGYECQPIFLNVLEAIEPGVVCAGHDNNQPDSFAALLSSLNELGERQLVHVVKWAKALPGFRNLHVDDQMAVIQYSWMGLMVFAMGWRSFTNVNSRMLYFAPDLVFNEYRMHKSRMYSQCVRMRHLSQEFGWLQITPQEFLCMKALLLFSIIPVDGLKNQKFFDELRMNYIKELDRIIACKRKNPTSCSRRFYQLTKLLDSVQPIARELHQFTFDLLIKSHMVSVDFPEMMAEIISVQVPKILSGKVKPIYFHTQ
row,SMILES,outcome
1,O=C(NC(=O)c1c(F)cccc1F)Nc1cc(Cl)c(OC(F)(F)C(F)F)c(Cl)c1,inactive
2,c1ccc(-c2ccccc2)cc1,inactive
3,C=CC(=O)NCNC(=O)C=C,inactive

# System: not listed separately
# Experiment: ATG_M_19_TRANS: Attagene TRANS-FACTORIAL HepG2 Assay for M19 Transcription Factor (Internal Marker) (AID 2282974)
# Conditions: HepG2 Attagene TRANS-FACTORIAL M19 internal marker reporter
# In short: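 Reporter mRNA induction was measured in transfected HepG2 cells 24 h after dosing. Endpoint fitted upward relative to DMSO and serves as a background control within the multiplexed TRANS panel.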
row,SMILES,outcome
1,NS(=O)(=O)C(F)(F)C(F)(F)C(F)(F)C(F)(F)C(F)(F)C(F)(F)C(F)(F)C(F)(F)F,inactive
2,ClC1=C(Cl)[C@]2(Cl)[C@@H]3[C@H]4C[C@H]([C@@H]5O[C@H]45)[C@@H]3[C@@]1(Cl)C2(Cl)Cl,inactive
3,O=C(NC(=O)c1cc(F)c(F)cc1Cl)Nc1cc(F)ccc1N1CCC(C(=O)O)CC1,inactive
4,N#Cc1ccc(N(CC(N)=O)CC(F)(F)F)cc1C(F)(F)F,inactive
5,CC(c1ccc(O)cc1)(c1ccc(O)cc1)c1ccc(O)cc1,inactive
6,c1ccc(-c2ccccc2)cc1,inactive
7,Cc1cc(O)ccc1Cl,inactive
8,Cc1ccc(O)c(C)c1,inactive
9,CCC(C)(c1ccc(O)cc1)c1ccc(O)cc1,inactive
10,OCC(O)CO,inactive
11,O=C(O)C(F)(F)C(F)(F)C(F)(F)C(F)(F)C(F)(F)F,inactive
12,CCC(C)(CC)c1cc(NC(=O)c2c(OC)cccc2OC)on1,inactive
13,Cc1cc2c3c(c1)C(c1ccccc1)=N[C@@H](NC(=O)c1ccncc1)C(=O)N3CC2,inactive
14,O=S(=O)(O)C(F)(F)C(F)(F)C(F)(F)C(F)(F)F,inactive
15,C1CC2OC2CC1C1CO1 (stereo unspecified),inactive
16,CCSC(=O)N(CC)C1CCCCC1,inactive

# System: not listed separately
# Experiment: ATG_GAL4_TRANS: Attagene TRANS-FACTORIAL HepG2 Assay for GAL4 (Internal Marker) (AID 2282976)
# Conditions: HepG2 Attagene TRANS GAL4 internal marker reporter
# In short: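 Liver HepG2 line bearing multiplexed GAL4-UAS reporter constructs; 24 h chemical treatment. Transcripts were quantified as fluorescent fragments on capillary electrophoresis after RT-PCR and HpaI cut, with activity fitted upward from DMSO.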
row,SMILES,outcome
1,O=C(NC(=O)c1cc(F)c(F)cc1Cl)Nc1cc(F)ccc1N1CCC(C(=O)O)CC1,inactive
2,O=C(NC(=O)c1c(F)cccc1F)Nc1cc(Cl)c(OC(F)(F)C(F)F)c(Cl)c1,inactive
3,C=CC(N)=O,inactive
4,N#Cc1ccc(N(CC(N)=O)CC(F)(F)F)cc1C(F)(F)F,inactive
5,CC(c1ccc(O)cc1)(c1ccc(O)cc1)c1ccc(O)cc1,inactive
6,c1ccc(-c2ccccc2)cc1,inactive
7,CCCN(CCC)N=O,inactive
8,Cc1ccc(O)c(C)c1,inactive
9,C[C@]12CCC(=O)C=C1CC[C@@H]1[C@@H]2CC[C@]2(C)C(=O)CC[C@@H]12,inactive
10,CC1=C2C[C@H]3[C@@H](CC=C4C[C@@H](O)CC[C@@]43C)[C@@H]2CC[C@]12O[C@@H]1C[C@H](C)CN[C@H]1[C@H]2C,inactive
11,Clc1ccc(C(Cl)(Cl)Cl)cc1,inactive
12,Cc1cccc(C)c1N,inactive
13,Cc1cc2c3c(c1)C(c1ccccc1)=N[C@@H](NC(=O)c1ccncc1)C(=O)N3CC2,inactive
14,CCCCCCOC(=O)c1ccccc1C(=O)OCCCCCC,inactive
15,O=S(=O)(O)C(F)(F)C(F)(F)C(F)(F)C(F)(F)F,inactive
